In PubChem BioAssay (EPA / NIEHS):
Several values for one entry are separate records, joined by “and”; a condition that tells them apart may be missing. Equal values may be shown once. More than one record can exist for a structure, and the calls need not agree. Activity calls are given as the source filed them. The calls were made as follows: active = hit-call score of the fitted dose curve at least 0.9, where 1 is the maximum; inactive = score below 0.9.

read-out: Interleukin-1 alpha (IL1a), IL1A (gene 3552); assay: BSK_LPS_IL1a: BioMAP Diversity Plus: LPS Assay for Interleukin-1 alpha (IL1a) Biomarker Activity (AID 2283080); settings: primary human HUVEC with PBMC; actives raise or lower the signal
In short: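 HUVEC/PBMC co-culture, LPS system; 24 h after dosing; IL-1a by ELISA; gain or loss of signal fitted bidirectionally vs DMSO baseline.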

Row | SMILES | outcome
1 | O=C(O)C(F)(OC(F)(F)C(F)(OC(F)(F)C(F)(OC(F)(F)C(F)(F)C(F)(F)F)C(F)(F)F)C(F)(F)F)C(F)(F)F (stereo not given) | inactive
2 | FC(F)(Br)C(F)(F)C(F)(F)C(F)(F)C(F)(F)C(F)(F)Br | inactive
3 | O=C(O)C(F)(F)C(F)(F)C(F)F | inactive
4 | O=C(O)C(F)(OC(F)(F)C(F)(OC(F)(F)C(F)(F)C(F)(F)F)C(F)(F)F)C(F)(F)F (stereo not given) | inactive
5 | CCCCC(CC)COP(=O)(O)OCC(CC)CCCC (stereo not given) | inactive
6 | C=CC(F)(F)C(F)(F)C(F)(F)C(F)(F)C(F)(F)C(F)(F)C(F)(F)C(F)(F)F | inactive
7 | COC(=O)CCC(F)(F)C(F)(F)C(F)(F)C(F)(F)F | inactive
8 | C=CC(=O)OCC(F)(F)C(F)(F)C(F)(F)C(F)(F)C(F)(F)C(F)(F)C(F)(F)F | inactive
9 | FC(F)(F)C(F)(F)C(F)(F)C(F)(F)C(F)(F)C(F)(F)CC1CO1 (stereo not given) | inactive
10 | FC(F)(F)C(F)(F)C(F)(F)C(F)(F)C(F)(F)C(F)(F)C(F)(F)C(F)(F)CCS | inactive
11 | OCC(F)(F)C(F)(F)C(F)(F)C(F)(F)C(F)(F)C(F)F | inactive
12 | FC1CC(F)(F)C(F)(F)C1(F)F (stereo not given) | inactive
13 | FC(F)(F)C(F)(F)C(F)(F)CI | inactive
14 | NC(=O)C(F)(F)C(F)(F)C(F)(F)C(F)(F)F | inactive
15 | C=CC(F)(F)C(F)(F)C(F)(F)C(F)(F)C(F)(F)C(F)(F)C(F)(F)C(F)(F)C=C | inactive
16 | OCC(F)(F)C(F)(F)C(F)(F)C(F)F | inactive
17 | OCC(F)(F)C(F)(F)C(F)(F)F | inactive
18 | OCCCC(F)(F)C(F)(F)C(F)(F)F | inactive
19 | O=S(=O)(OCCOC(F)(F)F)C(F)(F)F | inactive

read-out: Monocyte Chemoattractant Protein-1 (MCP1), CCL2 (gene 6347); assay: BSK_LPS_MCP1: BioMAP Diversity Plus: LPS Assay for Monocyte Chemoattractant Protein-1 (MCP1) Biomarker Activity (AID 2283081); settings: primary human HUVEC with PBMC; actives raise or lower the signal
In short: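 ELISA read-out of MCP-1 after 24 h chemical dosing of a human umbilical vein endothelial cell/peripheral blood mononuclear cell co-culture stimulated with LPS. Gain or loss of signal fitted relative to DMSO controls.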

Row | SMILES | outcome
20 | OCC(F)(F)C(F)(F)C(F)(F)C(F)(F)C(F)(F)C(F)(F)F | inactive
21 | O=P(O)(O)OCCC(F)(F)C(F)(F)C(F)(F)C(F)(F)C(F)(F)C(F)(F)F | inactive
22 | O=C(CC(=O)C(F)(F)C(F)(F)F)C(F)(F)F | inactive
23 | O=C(O)C(F)(F)C(F)(F)F | inactive
24 | FC(F)(F)C(F)(F)C(F)(F)C(F)(F)C(F)(F)C(F)(F)CCS | inactive
25 | O=C(O)C(F)(F)C(F)(F)C(F)(F)C(F)(F)C(F)(F)C(F)(F)C(F)(F)C(F)(F)Cl | inactive
26 | FC(F)(Br)C(F)(F)C(F)(F)C(F)(F)C(F)(F)C(F)(F)Br | inactive
27 | O=C(O)C(F)(OC(F)(F)C(F)(OC(F)(F)C(F)(F)C(F)(F)F)C(F)(F)F)C(F)(F)F (stereo not given) | inactive
28 | CCCCC(CC)COP(=O)(O)OCC(CC)CCCC (stereo not given) | inactive
29 | C=CC(=O)OCC(F)(F)C(F)(F)C(F)(F)C(F)(F)C(F)(F)C(F)(F)C(F)(F)F | inactive
30 | OCC(F)(F)C(F)(F)C(F)(F)C(F)(F)C(F)(F)C(F)F | inactive
31 | NC(=O)C(F)(F)C(F)(F)C(F)(F)C(F)(F)F | inactive
32 | OCC(F)(F)C(F)(F)C(F)(F)C(F)F | inactive
33 | O=S(=O)(OCCOC(F)(F)F)C(F)(F)F | inactive

read-out: not listed separately; assay: BSK_LPS_PGE2: BioMAP Diversity Plus: LPS Assay for Prostaglandin E2 (PGE2) Biomarker Activity (AID 2283082); settings: primary human HUVEC with PBMC; actives raise or lower the signal;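 as to AC50: secreted prostaglandin E2 measured by ELISA in LPS-stimulated co-culture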
In short: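 HUVEC plus PBMC co-culture stimulated with LPS; secreted PGE2 quantified by ELISA 24 h after chemical dosing. Activity fitted bidirectionally against DMSO as negative control and baseline; parallel SRB total-protein staining served as cytotoxicity check.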

Row | SMILES | outcome | AC50
34 | O=C(O)C(F)(F)C(F)(F)C(F)(F)C(F)(F)F | inactive | –
35 | OCC(F)(F)C(F)(F)C(F)(F)C(F)(F)C(F)(F)C(F)(F)F | inactive | –
36 | C=C(C)C(=O)OCCC(F)(F)C(F)(F)C(F)(F)C(F)(F)C(F)(C(F)(F)F)C(F)(F)F | inactive | –
37 | O=P(O)(O)OCCC(F)(F)C(F)(F)C(F)(F)C(F)(F)C(F)(F)C(F)(F)F | inactive | –
38 | O=S(=O)(OCC(F)F)C(F)(F)F | inactive | –
39 | O=C(CC(=O)C(F)(F)C(F)(F)F)C(F)(F)F | inactive | –
40 | C=CC(=O)OCC(F)(F)C(F)(F)C(F)(F)C(F)(F)COC(=O)C=C | inactive | 8.08 µM (active)
41 | CCCCCCCCC(F)(F)C(F)(F)C(F)(F)C(F)(F)C(F)(F)C(F)(F)F | inactive | –
42 | N=C(N)C(F)(F)C(F)(F)C(F)(F)C(F)(F)C(F)(F)C(F)(F)C(F)(F)F | inactive | –
43 | O=C(O)C(F)(F)C(F)(F)F | inactive | –
44 | FC(F)(I)C(F)(F)C(F)(F)C(F)(F)I | inactive | –
45 | FC(F)(F)C(F)(F)C(F)(F)C(F)(F)C(F)(F)C(F)(F)C(F)(F)C(F)(F)F | inactive | –
46 | FC(F)(F)C(F)(F)C(F)(F)N(C(F)(F)C(F)(F)C(F)(F)F)C(F)(F)C(F)(F)C(F)(F)F | inactive | –
47 | FC(F)(F)C(F)(F)CNCC(F)(F)C(F)(F)F | inactive | –
48 | FC(F)(F)C(F)(F)C(F)(F)C(F)(F)C(F)(F)C(F)(F)CCS | inactive | –
49 | O=C(O)C(F)(F)C(F)(F)C(F)(F)F | inactive | –
50 | O=C(O)C(F)(F)C(F)(F)C(F)(F)C(F)(F)C(F)(F)C(F)(F)C(F)(F)C(F)(F)Cl | – | 21.9 µM (active) and 22 µM (active)
51 | O=C(O)C(F)(OC(F)(F)C(F)(OC(F)(F)C(F)(OC(F)(F)C(F)(F)C(F)(F)F)C(F)(F)F)C(F)(F)F)C(F)(F)F (stereo not given) | inactive | –

Row | SMILES | outcome | AC50
52 | FC(F)(Br)C(F)(F)C(F)(F)C(F)(F)C(F)(F)C(F)(F)Br | inactive | –
53 | O=C(O)C(F)(F)C(F)(F)C(F)F | inactive | –
54 | O=C(O)C(F)(OC(F)(F)C(F)(OC(F)(F)C(F)(F)C(F)(F)F)C(F)(F)F)C(F)(F)F (stereo not given) | inactive | –
55 | CCCCC(CC)COP(=O)(O)OCC(CC)CCCC (stereo not given) | inactive | –
56 | C=CC(F)(F)C(F)(F)C(F)(F)C(F)(F)C(F)(F)C(F)(F)C(F)(F)C(F)(F)F | inactive | –
57 | COC(=O)CCC(F)(F)C(F)(F)C(F)(F)C(F)(F)F | inactive | –
58 | C=CC(=O)OCC(F)(F)C(F)(F)C(F)(F)C(F)(F)C(F)(F)C(F)(F)C(F)(F)F | inactive | –
59 | FC(F)(F)C(F)(F)C(F)(F)C(F)(F)C(F)(F)C(F)(F)CC1CO1 (stereo not given) | inactive | –
60 | FC(F)(F)C(F)(F)C(F)(F)C(F)(F)C(F)(F)C(F)(F)C(F)(F)C(F)(F)CCS | inactive | –
61 | OCC(F)(F)C(F)(F)C(F)(F)C(F)(F)C(F)(F)C(F)F | inactive | –
62 | FC1CC(F)(F)C(F)(F)C1(F)F (stereo not given) | inactive | –
63 | FC(F)(F)C(F)(F)C(F)(F)CI | inactive | –
64 | NC(=O)C(F)(F)C(F)(F)C(F)(F)C(F)(F)F | inactive | –
65 | C=CC(F)(F)C(F)(F)C(F)(F)C(F)(F)C(F)(F)C(F)(F)C(F)(F)C(F)(F)C=C | inactive | –
66 | OCC(F)(F)C(F)(F)C(F)(F)C(F)F | inactive | –
67 | OCC(F)(F)C(F)(F)C(F)(F)F | inactive | –
68 | OCCCC(F)(F)C(F)(F)C(F)(F)F | inactive | –
69 | O=S(=O)(OCCOC(F)(F)F)C(F)(F)F | inactive | –
